# Test results taken from PubChem BioAssay (EPA / NIEHS).
# Active and inactive are the calls of the source. Rule for the calls: active = hit-call score of the fitted dose curve at least 0.9, where 1 is the maximum; inactive = score below 0.9.
# Read-out: TIMP metallopeptidase inhibitor 2 (TIMP2), TIMP2 (gene 7077)
# Experiment: BSK_KF3CT_TIMP2: BioMAP Diversity Plus: KF3CT Assay for TIMP metallopeptidase inhibitor 2 (TIMP2) Biomarker Activity (AID 2283071)
# Settings: primary human keratinocytes with fibroblasts; actives raise or lower the signal
# Procedure, shortened: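 Measurements come from ELISA detection of TIMP-2 at 24 hours in a dosed human keratinocyte and foreskin fibroblast co-culture. DMSO serves as negative control and baseline.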
SMILES,outcome,AC50
N#CC(Br)Br,inactive,–
OCCOCCO,inactive,–
COP(=S)(OC)SCN1C(=O)c2ccccc2C1=O,inactive,–
C=CCc1ccc2c(c1)OCO2,inactive,–
O=C(Nc1ccccc1)c1ccccc1I,inactive,–
c1ccc(N=Nc2ccccc2)cc1,inactive,–
C1=Cc2cccc3cccc1c23,inactive,–
CS(=O)(=O)NC(=O)c1cc(Oc2ccc(C(F)(F)F)cc2Cl)ccc1[N+](=O)[O-],inactive,–
Oc1ccccc1Cl,inactive,–
CO[C@@H]1[C@H](OC(=O)NC(=O)CCl)CC[C@]2(CO2)[C@H]1[C@@]1(C)O[C@@H]1CC=C(C)C,inactive,–
CC(C)(C)OOC(=O)c1ccccc1,inactive,–
[As]#[In],inactive,–
Nc1ccc(N=Nc2ccccc2)cc1,inactive,–
c1ccc2c(c1)-c1cccc3cccc-2c13,inactive,–
CC(C)(OOC(C)(C)c1ccccc1)c1ccccc1,inactive,–
ClC1=C(Cl)[C@]2(Cl)[C@H]3[C@H]([C@@H]4C=C[C@H]3C4)[C@@]1(Cl)C2(Cl)Cl,–,20 µM (active)
O=[N+]([O-])c1ccc(Oc2ccc(Cl)cc2Cl)cc1,inactive,–
CCC[CH2][Sn]([Cl])([CH2]CCC)[CH2]CCC,–,0.246 µM (active)
CN(C)c1ccccc1,inactive,–
COC(=O)c1ccccc1N,inactive,–
CN(C)c1ccc(C(=O)c2ccc(N(C)C)cc2)cc1,inactive,–
Cc1cc(N=Nc2ccccc2C)ccc1N,–,20 µM (active)
C[N+](C)(C)CC1CO1 (stereo not given),inactive,–
O=Cc1ccco1,inactive,–
CCC(C)c1ccc(O)cc1 (stereo not given),inactive,–
[O-][Cl+]O,inactive,–
O=C(O)C1C2CCC(O2)C1C(=O)O (stereo not given),inactive,–

# Read-out: Transforming growth factor beta 1 (TGFb1), TGFB1 (gene 7040)
# Experiment: BSK_KF3CT_TGFb1: BioMAP Diversity Plus: KF3CT Assay for Transforming growth factor beta 1 (TGFb1) Biomarker Activity (AID 2283072)
# Settings: primary human keratinocytes with fibroblasts; actives raise or lower the signal
# Procedure, shortened: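 TGF-b1 ELISA on a 24 h dosed co-culture of human keratinocytes and foreskin fibroblasts; cytotoxicity tracked in parallel cultures by SRB staining.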
SMILES,outcome,AC50
N#CC(Br)Br,inactive,–
OCCOCCO,inactive,–
O=C(N[C@H](c1ccccc1)[C@@H]1CN2CCC1CC2)c1c(Cl)ccc(C(F)(F)F)c1Cl,–,48.7 µM (active)
COP(=S)(OC)SCN1C(=O)c2ccccc2C1=O,inactive,–
C=CCc1ccc2c(c1)OCO2,inactive,–
O=C(Nc1ccccc1)c1ccccc1I,inactive,–
c1ccc(N=Nc2ccccc2)cc1,inactive,–
C1=Cc2cccc3cccc1c23,inactive,–
CS(=O)(=O)NC(=O)c1cc(Oc2ccc(C(F)(F)F)cc2Cl)ccc1[N+](=O)[O-],inactive,–
Oc1ccccc1Cl,inactive,–
CO[C@@H]1[C@H](OC(=O)NC(=O)CCl)CC[C@]2(CO2)[C@H]1[C@@]1(C)O[C@@H]1CC=C(C)C,inactive,–
CC(C)(C)OOC(=O)c1ccccc1,inactive,–
[As]#[In],inactive,–
Nc1ccc(N=Nc2ccccc2)cc1,inactive,–
c1ccc2c(c1)-c1cccc3cccc-2c13,inactive,–
CC(C)(OOC(C)(C)c1ccccc1)c1ccccc1,inactive,–
ClC1=C(Cl)[C@]2(Cl)[C@H]3[C@H]([C@@H]4C=C[C@H]3C4)[C@@]1(Cl)C2(Cl)Cl,–,22.4 µM (active)
O=[N+]([O-])c1ccc(Oc2ccc(Cl)cc2Cl)cc1,inactive,–
CCC[CH2][Sn]([Cl])([CH2]CCC)[CH2]CCC,–,0.692 µM (active)
CN(C)c1ccccc1,inactive,–
COC(=O)c1ccccc1N,inactive,–
CN(C)c1ccc(C(=O)c2ccc(N(C)C)cc2)cc1,–,5.11 µM (active)
Cc1cc(N=Nc2ccccc2C)ccc1N,–,28.5 µM (active)
C[N+](C)(C)CC1CO1 (stereo not given),inactive,–
O=Cc1ccco1,inactive,–
CCC(C)c1ccc(O)cc1 (stereo not given),inactive,–
[O-][Cl+]O,inactive,–
O=C(O)C1C2CCC(O2)C1C(=O)O (stereo not given),inactive,–

# Read-out: C-C motif chemokine 2 (Homo sapiens) (UniProt P13500)
# Experiment: BSK_KF3CT_MCP1: BioMAP Diversity Plus: KF3CT Assay for Monocyte Chemoattractant Protein 1 (MCP1/CCL2) Biomarker Activity (AID 2283073)
# Settings: primary human keratinocytes with fibroblasts; actives raise or lower the signal
# Procedure, shortened: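 KF3CT skin co-culture (keratinocytes/foreskin fibroblasts), 24 h post-dose; MCP-1 by ELISA; gain/loss of signal fit bidirectionally vs DMSO baseline.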
SMILES,outcome,AC50
N#CC(Br)Br,inactive,–
OCCOCCO,inactive,–
O=C(N[C@H](c1ccccc1)[C@@H]1CN2CCC1CC2)c1c(Cl)ccc(C(F)(F)F)c1Cl,inactive,–
COP(=S)(OC)SCN1C(=O)c2ccccc2C1=O,inactive,–
C=CCc1ccc2c(c1)OCO2,inactive,–
O=C(Nc1ccccc1)c1ccccc1I,inactive,–
c1ccc(N=Nc2ccccc2)cc1,inactive,–
C1=Cc2cccc3cccc1c23,inactive,–
CS(=O)(=O)NC(=O)c1cc(Oc2ccc(C(F)(F)F)cc2Cl)ccc1[N+](=O)[O-],inactive,–
Oc1ccccc1Cl,inactive,–
CO[C@@H]1[C@H](OC(=O)NC(=O)CCl)CC[C@]2(CO2)[C@H]1[C@@]1(C)O[C@@H]1CC=C(C)C,inactive,–
CC(C)(C)OOC(=O)c1ccccc1,inactive,–
[As]#[In],inactive,–
Nc1ccc(N=Nc2ccccc2)cc1,inactive,–
CC(C)(OOC(C)(C)c1ccccc1)c1ccccc1,inactive,–
ClC1=C(Cl)[C@]2(Cl)[C@H]3[C@H]([C@@H]4C=C[C@H]3C4)[C@@]1(Cl)C2(Cl)Cl,–,22.3 µM (active)
O=[N+]([O-])c1ccc(Oc2ccc(Cl)cc2Cl)cc1,inactive,–
CN(C)c1ccccc1,inactive,–
COC(=O)c1ccccc1N,inactive,–
CN(C)c1ccc(C(=O)c2ccc(N(C)C)cc2)cc1,inactive,–
Cc1cc(N=Nc2ccccc2C)ccc1N,inactive,–
C[N+](C)(C)CC1CO1 (stereo not given),inactive,–
O=Cc1ccco1,inactive,–
CCC(C)c1ccc(O)cc1 (stereo not given),inactive,–
O=C(O)C1C2CCC(O2)C1C(=O)O (stereo not given),inactive,–
